PPARg SRC-2 ag: agonists of PPARg-SRC-2 recruitment, primary screen, biochemical, HTS; Peroxisome proliferator-activated receptor gamma (Homo sapiens), P37231; PPARgamma LBD-SRC-2 recruitment; activation, % at 8 µM; 200,000 compounds, 0.34% hits; AID 1032, 2008
Target sequence (P37231 whole entry, looked up, the tested form may be a part): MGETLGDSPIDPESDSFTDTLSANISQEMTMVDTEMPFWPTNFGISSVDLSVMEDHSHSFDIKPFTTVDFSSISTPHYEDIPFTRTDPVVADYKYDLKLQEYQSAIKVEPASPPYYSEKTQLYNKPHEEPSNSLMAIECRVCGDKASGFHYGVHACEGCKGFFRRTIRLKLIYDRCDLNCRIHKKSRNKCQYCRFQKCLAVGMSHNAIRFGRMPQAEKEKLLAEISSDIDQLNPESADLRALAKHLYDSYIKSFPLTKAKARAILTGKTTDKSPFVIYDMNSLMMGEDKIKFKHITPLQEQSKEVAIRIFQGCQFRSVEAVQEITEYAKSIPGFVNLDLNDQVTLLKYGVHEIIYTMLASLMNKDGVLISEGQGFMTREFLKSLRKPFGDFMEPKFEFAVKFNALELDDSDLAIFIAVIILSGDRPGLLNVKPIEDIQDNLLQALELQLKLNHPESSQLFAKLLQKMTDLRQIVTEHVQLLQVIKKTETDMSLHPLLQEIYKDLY
PPARg SRC-3 ag: PPARgamma agonists recruiting SRC-3 coactivator, primary screen, biochemical; Peroxisome proliferator-activated receptor gamma (Homo sapiens), P37231; biochemical PPARgamma/SRC-3 coactivator recruitment assay; activation, % at 8 µM; 200,000 compounds, 0.26% hits; AID 731, 2007; in the data active means activation above about 23%
SRC1 TRFRET art: TR-FRET detection interference compounds, primary screen, artefact control for PPARgamma SRC-1 recruitment agonists, biochemical, TR-FRET emission ratio; TR-FRET ratio at 8 µM; 99,000 compounds, 0.34% hits; AID 1051, 2008; TR-FRET detection artefact counter-screen; stronger effect = higher value; in the data active means TR-FRET ratio above about 2300
PPARg SRC1 recr: PPARgamma agonists recruiting SRC-1 coactivator, primary screen, biochemical; PPARgamma-SRC-1 coactivator recruitment biochemical assay; activation, % at 8 µM; 200,000 compounds, 0.41% hits; AID 631, 2007; in the data active means activation above about 19%
SRC3 TRFRET art: TR-FRET detection interference compounds, artefact control for PPARgamma SRC-3 recruitment agonists, biochemical, TR-FRET ratio; TR-FRET ratio at 8 µM; TR-FRET artefact counter-screen, PPARgamma/SRC-3 format; stronger effect = higher value; AID 1048, 2008; 99,000 compounds, 0.39% hits; in the data active means TR-FRET ratio above about 2000
SRC2 TRFRET art: TR-FRET signal artefacts, primary screen, artefact control for PPARgamma SRC-2 agonist project, biochemical; TR-FRET artefact counter-screen; stronger effect = higher value; TR-FRET ratio at 8 µM; 200,000 compounds, 0.4% hits; AID 1049, 2008; in the data active means TR-FRET ratio above about 2000
PPARg SRC2 ag: agonists of PPARgamma SRC-2 coactivator recruitment, confirmation, biochemical, HTS; shares compounds with PPARg SRC-3 ag; biochemical SRC-2 recruitment by PPARgamma; AID 1297, 2008; activation, % at 8 µM; 790 compounds, 52% hits
PPARg SRC1 ag: PPARgamma agonists recruiting SRC-1 coactivator, confirmation, biochemical. 790 compounds, 43% hits. PPARgamma–SRC-1 coactivator recruitment biochemical assay. shares compounds with PPARg SRC-3 ag. activation, % at 8 µM; in the data active means activation above about 20%
PPARg SRC3 conf: PPARgamma-driven SRC-3 coactivator recruitment agonists, confirmation, biochemical. shares compounds with PPARg SRC-3 ag. 790 compounds, 29% hits. biochemical PPARgamma-SRC-3 coactivator recruitment, agonist mode. AID 1301, 2008. activation, % at 8 µM; in the data active means activation above about 24%
A number is an active result; – = inactive; · = not tested or not shown. In the library only some 0.9% were active in any assay of this set; here they are far more common. Unless noted, no stated cut-off is given here; in the data, active means activation above about 22%; inactive means the rest.

SMILES	PPARg SRC-2 ag	PPARg SRC-3 ag	SRC1 TRFRET art	PPARg SRC1 recr	SRC3 TRFRET art	SRC2 TRFRET art	PPARg SRC2 ag	PPARg SRC1 ag	PPARg SRC3 conf
CN1Cc2c(c(C#N)c(N)n(C)c2=S)CC1(C)C	–	–	–	–	–	–	·	·	·
COC(=O)c1ccccc1-n1c(C)nc2ccccc2c1=O	–	–	·	–	·	–	·	·	·
CN(C)c1ccc(/C=C/c2cc[n+](C)c3ccccc23)cc1	61.0	61.1	3265	83.3	2979	2947	65.2	49.5	42.9
CN1/C(=C\C=C\C2=[N+](C)c3ccc4ccccc4c3C2(C)C)C(C)(C)c2ccccc21	84	70	·	42	·	3050	49	39	37
O=C(CSc1ccccc1)N1CCC2(CC1)OCCO2	–	–	·	–	·	–	·	·	·
Cc1cc(C=O)c(C)n1C1CC1	–	–	–	–	–	–	·	·	·
COc1ccc(-c2cc(=Nc3ccccc3)c3cc(C)ccc3o2)cc1	–	–	2615	–	–	–	·	·	·
CCn1c(=O)cc(SCC(=O)N2CCC3(CC2)OCCO3)c2ccccc21	61	102	·	65	·	2944	37	25	26
Cc1ccc(C2=CCNCC2)cc1	–	–	–	–	–	–	·	·	·
COC(=O)c1c(N)n(Cc2ccc(OC)cc2)c2nc3ccccc3nc12	–	–	2577	–	–	–	·	·	·
COc1ccc(-c2cc(=NCCC(=O)O)c3cc(C)ccc3o2)cc1	–	–	–	–	–	–	·	·	·
O=C(O)c1cccc2nc3ccccc3nc12	–	–	–	–	–	–	–	–	–
